Test results from PubChem BioAssay.

Legend:
[1] = molecular target: Tumor necrosis factor receptor superfamily member 10B (Homo sapiens) (UniProt O14763); assay: viability loss of caspase-8 NB7 cells with TRAIL – with/without TRAIL, luminescence panel, confirmation (AID 651596); conditions: NB7 neuroblastoma + caspase-8, TRAIL sensitization, NB7 Caspase-8, with TRAIL, mean of runs, at 10 µM, stronger effect = higher value
[2] = as above; conditions: NB7 neuroblastoma + caspase-8, without TRAIL, NB7 Caspase-8, without TRAIL, mean of runs, at 10 µM

Sequence of Tumor necrosis factor receptor superfamily member 10B (Homo sapiens) (O14763 whole entry, looked up): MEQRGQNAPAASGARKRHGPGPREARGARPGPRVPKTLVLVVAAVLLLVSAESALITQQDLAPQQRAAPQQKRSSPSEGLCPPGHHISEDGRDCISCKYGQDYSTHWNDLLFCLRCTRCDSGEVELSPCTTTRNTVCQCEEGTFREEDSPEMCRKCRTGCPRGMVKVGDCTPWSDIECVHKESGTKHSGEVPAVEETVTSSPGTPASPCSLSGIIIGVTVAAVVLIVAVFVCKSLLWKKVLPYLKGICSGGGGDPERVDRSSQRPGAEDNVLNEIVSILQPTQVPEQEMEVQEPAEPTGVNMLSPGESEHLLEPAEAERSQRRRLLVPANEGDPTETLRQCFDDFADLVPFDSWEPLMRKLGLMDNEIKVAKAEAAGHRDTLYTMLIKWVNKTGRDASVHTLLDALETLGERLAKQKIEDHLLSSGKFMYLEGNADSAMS

Row | Compound | activity [1] | activity [2]
1 | O=C(CCl)Nc1ccccc1C(=O)Nc1ccc2c(c1)OCO2 | 74.1% | 73.8%
2 | O=C(c1ccc2c3n(nc2c1)-c1ccccc1CO3)N1CCCCC1 | 79.2% | 78.4%
3 | C/C(=N\NC(=O)c1ccccc1F)c1cccc(NC(=O)c2ccc(C)cc2)c1 | 59.8% | 71.5%
4 | CN(C)c1cccc(C(=O)N/N=C/c2ccsc2)c1 | 65% | 40.4%
5 | CCc1ccc(NC(=O)c2nc(S(=O)(=O)Cc3ccccc3)ncc2Cl)cc1 | 51.2% | 86.6%
6 | O=C(COC(=O)c1ccccc1C(=O)c1ccc(Cl)c([N+](=O)[O-])c1)NC1CC1 | 98.7% | 99.3%
7 | CCCCc1ccc(NC(=O)c2ccc(N(C)S(C)(=O)=O)cc2)cc1 | 25.8% | 19.9%
8 | CCC(OC(=O)c1ccc(S(C)(=O)=O)c([N+](=O)[O-])c1)C(=O)NC1C2CC3CC(C2)CC1C3 (centres undefined) | 79.5% | 97.7%
9 | Cc1nc(N)nc(N)c1-c1ccc([N+](=O)[O-])cc1 | 71.8% | 81.2%
10 | Cc1ccc(-n2cc(C(=O)c3ccccc3O)cn2)cc1 | 52% | 38.6%
11 | COc1ccc2[nH]c3c(NCCC4=CCCCC4)ncnc3c2c1 | 35.8% | 44.1%
12 | C#CC(=O)N(c1ccc(OC)cc1OC)C(C(=O)NC1CCCC1)c1cccs1 (centres undefined) | 99% | 99.6%
13 | COc1cc(/C=N/Nc2nn3cnnc3c3ccccc23)cc(OC)c1OC | 73.9% | 76.2%
14 | C/C(=N\Nc1nncc2ccccc12)c1cccc(OC(F)F)c1 | 75.8% | 72.8%
15 | N/C(=N\OC(=O)COc1ccc(Br)cc1Cl)c1ccccn1 | 38.2% | 47.5%
16 | O=C(Nc1ccc(N2CCOCC2)c(F)c1)c1cccs1 | 48.5% | 63.3%
17 | CCOc1ccc(/C=N/Nc2ccccn2)cc1 | 53.4% | 41.2%
18 | Cn1c(=O)n(CCc2ccccc2)c(=O)c2c1nc1n2CCCN1CCc1ccccc1 | 21.1% | 24.9%
19 | CN(C)C(=O)N1CCN(c2nc(-c3ccccc3)cs2)CC1 | 43.7% | 48.5%
20 | COc1cc(OC)nc(Nc2nc(C(N)Cc3ccc(C(F)(F)F)cc3)cs2)n1 (centres undefined) | 33.2% | 77.7%
21 | O=C(CCl)N(CCCNC(=O)C(F)(F)F)c1ccc([N+](=O)[O-])cc1 | 98.5% | 98.3%
22 | COc1ccccc1C(CNc1ccc(S(=O)(=O)N2CCCC2)cc1[N+](=O)[O-])N(C)C (centres undefined) | 52.1% | 55.8%
